Laboratory results reported in the supplement of paper PMC10811239.

The molecules below were run on LEGO organoid PTN (PTEN-/-; TP53-/-; NF1-/-) (assay: bioluminescence (viable cell) signal fold change after vs before treatment, normalised to DMSO (ratio); higher = more tumour cell growth / less inhibition). Conditions: 10 µM; treatment time 6 days.
Procedure: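 Luc2-labelled iPSC-derived glioblastoma-like organoids (LEGOs, genotypes PT = PTEN-/-;TP53-/-, PTCC = plus CDKN2A/B-/-, PTN = plus NF1-/-) were treated with 10 uM drug for 6 days (applied every other day) at 37 C. Bioluminescence imaging was done before treatment and 2 days after the last dose. BLI signals were normalised to the DMSO control on the same day and then to the pre-treatment signal (N=3).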

Compound	bioluminescence
Cl.O=c1n(CCCN2CCN(c3cccc(Cl)c3)CC2)nc2ccccn12 [Trazodone hydrochloride]	0.985
Cl.Cc1ccsc1\C(=C\CCN1CCC[C@H](C1)C(O)=O)c1sccc1C [Tiagabine hydrochloride]	0.83
C[C@@H]1CCN(C(=O)CC#N)C[C@@H]1N(C)c1ncnc2[nH]ccc12 [Tofacitinib]	1.19
C[C@@H]1O[C@]2(CS1)CN1CCC2CC1.C[C@@H]1O[C@]2(CS1)CN1CCC2CC1.Cl.Cl.O [Cevimeline hydrochloride hemihydrate]	0.522
CCOc1nc2cccc(C(=O)O)c2n1Cc1ccc(-c2ccccc2-c2nn[nH]n2)cc1 [Candesartan]	2.99
Cc1cc(C)nc(NS(=O)(=O)c2ccc(N)cc2)n1 [Sulfamethazine]	1.03
CCCCCCCCc1ccc(CCC(N)(CO)CO)cc1.Cl [Fingolimod hydrochloride]	0.473
FC(F)(F)C(Cl)Br (stereo unspecified) [Anestan]	1.3
COc1ccc([C@@H]2CC(=O)c3c(O)cc(O[C@@H]4O[C@H](CO[C@@H]5O[C@@H](C)[C@H](O)[C@@H](O)[C@H]5O)[C@@H](O)[C@H](O)[C@H]4O)cc3O2)cc1O [Hesperidin]	1.75
CCOC(=O)c1ccc(C#Cc2ccc3c(c2)C(C)(C)CCS3)nc1 [Tazarotene]	1.11
Nc1ncn([C@H]2C[C@H](O)[C@@H](CO)O2)c(=O)n1 [Decitabine]	1.09
